Test results taken from PubChem BioAssay (NCATS).
Records with an inconclusive call do not appear. Entries that show only a call come without a potency. Active and inactive are the calls of the source. Calls follow the shape of the dose curve; as a rule, active = well fitted curve in the direction sought with a large enough effect; inconclusive = small, poorly fitted or top-dose-only effect, or another doubt; inactive = no such curve, though single readings can be large; an effect the other way counts as inactive or inconclusive.

What was measured:
[1] = target: Glutathione peroxidase 1 (Homo sapiens) (UniProt P07203); assay: Primary qHTS Assay for Inhibitors of Recombinant Selenoprotein Glutathione Peroxidase 1 (GPX1) (AID 1845191); also: nearly all actives have a fitted effect of over 65% in size
Procedure, shortened: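 10 nM GPX1 + cpd, 30 min RT; start w/ 1 mM GSH, 0.5 mM cumene hydroperoxide, 0.5 mM NADPH, 100 nM GR, 0.01% BSA; buffer 50 mM Tris-HCl pH 7.5, 2 mM EDTA, 150 mM NaCl; Fl 340/450, 0 & 15 min.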

[2] = target: Phospholipid hydroperoxide glutathione peroxidase GPX4 (Homo sapiens) (UniProt P36969); assay: Primary qHTS Assay for Inhibitors of Recombinant Selenoprotein Glutathione Peroxidase 4 (GPX4) (AID 1845192); also: series mostly up to about 50 µM; nearly all actives have a fitted effect of over 65% in size
Procedure, shortened: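 NADPH consumption, followed by fluorescence at 340/450 nm between 0 and 15 min, reports GPX4 activity via coupled glutathione reductase (100 nM). Enzyme 200 nM was pre-exposed to compound 30 min; 0.5 mM cumene hydroperoxide and 1 mM GSH served as substrates.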

[3] = target: Luciferin 4-monooxygenase (Photinus pyralis) (UniProt P08659); assay: Primary firefly luciferase (FLuc) qHTS assay for identification of artifact compounds. (AID 1845220); also: nearly all actives have a fitted effect of over 60% in size
Procedure, shortened: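 Compounds sat 15 min at room temperature with 10 uM luciferin and 10 uM ATP (pH 7.6 Tris acetate). Firefly luciferase (10 nM final) was then added, and luminescence was read 5 min later. Data normalized to no-enzyme and DMSO controls were Hill-fitted.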

[4] = Primary fluorescence-based thiol-reactive (MSTI) qHTS assay for identification of artifact compounds. (AID 1845221); also: nearly all actives have a fitted effect of over 65% in size; also: potency is read from the fitted curve at half-maximal effect
Procedure, shortened: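 Thiol-reactive compounds detected by quenching of 4 uM MSTI fluorescence (525/598 nm) after 1 h room-temperature dark incubation in PBS pH 7.4, 2% DMSO. qHTS titration; percent inhibition Hill-fitted against Acetyl-MSTI/MSTI controls.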

[5] = system: Nanoluciferase (engineered Oplophorus gracilirostris luciferase); assay: Primary Nanoluciferase (NLuc) qHTS assay for identification of artifact compounds. (AID 1845222); also: series mostly up to about 54 µM
Procedure, shortened: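 Luminescence from secreted NLuc (filtered, 1:55-diluted S16 cell medium) read 5 min after Nano-Glo substrate; compounds preincubated 15 min, RT. Hill fits of inhibition normalized to DMSO and no-enzyme.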

Sequence of Glutathione peroxidase 1 (Homo sapiens) (P07203 whole entry, looked up): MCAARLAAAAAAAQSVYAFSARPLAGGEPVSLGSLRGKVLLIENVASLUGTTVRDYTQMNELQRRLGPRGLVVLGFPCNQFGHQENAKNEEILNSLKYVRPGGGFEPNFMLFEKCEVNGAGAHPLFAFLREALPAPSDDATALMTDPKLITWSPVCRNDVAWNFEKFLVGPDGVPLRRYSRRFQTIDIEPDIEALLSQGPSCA
Sequence of Phospholipid hydroperoxide glutathione peroxidase GPX4 (Homo sapiens) (P36969 whole entry, looked up): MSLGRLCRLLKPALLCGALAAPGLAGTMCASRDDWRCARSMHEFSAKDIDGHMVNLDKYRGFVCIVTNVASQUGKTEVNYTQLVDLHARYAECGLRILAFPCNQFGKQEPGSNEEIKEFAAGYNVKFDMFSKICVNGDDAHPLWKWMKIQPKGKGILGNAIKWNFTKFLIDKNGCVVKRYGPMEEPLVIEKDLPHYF

SMILES: CSC(=O)OCC1=C[C@@H]2OC(=O)C3=CO[C@@H](O[C@@H]4O[C@H](CO)[C@@H](O)[C@H](O)[C@H]4O)[C@H]1[C@@H]32
- Potency [1]: inactive
- Potency [2]: inactive
- Potency [3]: inactive
- Potency [4]: 6.53 µM (active)
- Potency [5]: inactive

SMILES: O=C(COCC(=O)N1CCN(C(c2ccccc2)c2ccccc2)CC1)Nc1ccc(Cl)cc1C(=O)O
- Potency [1]: inactive
- Potency [2]: inactive
- Potency [3]: inactive
- Potency [4]: inactive
- Potency [5]: inactive

SMILES: C=C1C2(C)CC3C4(C)C=CC(=O)OC(C)(C)C4CCC3(C)C1(C(=O)OC)C(=O)C(C)(O)C2=O (stereo not given)
- Potency [1]: inactive
- Potency [2]: inactive
- Potency [3]: inactive
- Potency [4]: inactive
- Potency [5]: inactive

SMILES: COc1ccc(C(=O)OC2C3C=COC(OC4OC(CO)C(O)C(O)C4O)C3C3(CO)OC23)cc1OC (stereo not given)
- Potency [1]: inactive
- Potency [2]: inactive
- Potency [3]: inactive
- Potency [4]: 4.12 µM (active)
- Potency [5]: inactive

SMILES: CC(=O)OCC1=C[C@@H]2OC(=O)C3=CO[C@@H](O[C@@H]4O[C@H](CO)[C@@H](O)[C@H](O)[C@H]4O)[C@H]1[C@@H]32
- Potency [1]: inactive
- Potency [2]: inactive
- Potency [3]: inactive
- Potency [4]: inactive
- Potency [5]: inactive

SMILES: Cc1occc(=O)c1O[C@@H]1O[C@H](CO)[C@@H](O)[C@H](O)[C@H]1O
- Potency [1]: inactive
- Potency [2]: inactive
- Potency [3]: inactive
- Potency [4]: inactive
- Potency [5]: inactive

SMILES: CCOC(=O)C1=C(N)Oc2ccc(Cl)cc2C1C(C#N)C(=O)OCC (stereo not given)
- Potency [1]: inactive
- Potency [2]: inactive
- Potency [3]: inactive
- Potency [4]: inactive
- Potency [5]: inactive

SMILES: C[C@H]1/C=C/C=C/C=C/C=C/C=C/[C@@H](O)[C@H](C(=O)O)[C@H](O)C[C@H](O)CCC[C@H](O)C[C@H](O)C[C@H](O)[C@@H](C)C(=O)O[C@@H]1C
- Potency [1]: inactive
- Potency [2]: inactive
- Potency [3]: inactive
- Potency [4]: inactive
- Potency [5]: inactive

SMILES: CC1(C)C2CC[C@@]34CC(CC[C@H]3[C@]2(C)CC[C@@H]1O[C@@H]1O[C@H](CO)[C@@H](O)[C@H](O)[C@H]1O)[C@](C)(O)C4 (stereo not given in full)
- Potency [1]: inactive
- Potency [2]: inactive
- Potency [3]: inactive
- Potency [4]: inactive
- Potency [5]: inactive

SMILES: CC(C)(O)C1CC=C(C(=O)OC[C@H]2O[C@@H](OC(=O)C3=CCC(C(C)(C)O)CC3)[C@H](O)[C@@H](O)[C@@H]2O)CC1 (stereo not given in full)
- Potency [1]: inactive
- Potency [2]: inactive
- Potency [3]: inactive
- Potency [4]: 4.12 µM (active)
- Potency [5]: inactive

SMILES: C[C@]1(OC(=O)/C=C/c2ccc(O)cc2)C[C@@H](O)[C@]2(O)C=CO[C@@H](O[C@@H]3O[C@H](CO)[C@@H](O)[C@H](O)[C@H]3O)C12 (stereo not given in full)
- Potency [1]: inactive
- Potency [2]: inactive
- Potency [3]: inactive
- Potency [4]: inactive
- Potency [5]: inactive
